# In PubChem BioAssay AID449762 (Southern Research Specialized Biocontainment Screening …, 2010):
# The whole screen tested about 330,000 compounds, of which about 1,900 (0.58%) were called active. Not shown: some 4% with an inconclusive outcome. A selection follows. Measured potencies and affinities stand elsewhere. Unmarked numbers belong to inactive results. No stated cut-off is given here; in the data, inconclusive means inhibition above about 70% without an active follow-up result; inactive means below that.
# Assay: M. tuberculosis growth inhibition, HTS (AID 449762);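 further: bacterial growth assessed after seven days of incubation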
# Settings: M. tuberculosis H37Rv growth inhibition, 7H9 media; at 25 µM; active compounds read high
row,SMILES,inhibition [%]
1,O=C(O)c1cc(O)c2c(c1)C(=O)c1cc(O)cc(O)c1C2=O,-5.47
2,O=C1c2cc(O)cc(O)c2C(=O)c2c1cc(O)c([C@@H](CO)CCO)c2O,-12.7
3,CCOc1ccccc1NC(=S)NC1CCCCC1,-19.5
4,CCc1nn(CC(=O)NCCN2CCN(C)CC2)c(=O)c2cc3c(OC)cccc3n12,7.05
5,CCc1ccc(N=CC2=C(O)CC(c3ccco3)CC2=O)cc1 (configuration not stated),0.59
6,Cc1ccc(N=CC2=C(O)CC(c3ccco3)CC2=O)cc1 (configuration not stated),-6.24
7,Cc1cccc(C)c1NC(=O)C1NC(=O)CC1c1ccccc1 (configuration not stated),17.9
8,CCOc1ccc(C2/C(=C(/O)c3ccc(S(=O)(=O)N4CCCCC4)cc3)C(=O)C(=O)N2CCCOC)cc1OC (configuration not stated),-12.5
9,COc1ccc(N(C(C)C(=O)NN=C2CCCC2)S(C)(=O)=O)cc1 (configuration not stated),-2.55
10,COc1ccc(-n2ccnc2)cc1,1.26
11,Cc1ccc2cccc(Oc3ncnc4sc(C)c(C)c34)c2n1,42
12,COc1ccc2oc(C(=O)OCC(=O)Nc3cc(S(=O)(=O)N4CCOCC4)ccc3OC)c(C)c2c1,0.56
13,COc1ccccc1C(=O)NNC(=O)C(=O)NC(C)C,61.6
14,Cc1ccc2nc(SCc3nc4c(cnn4-c4ccccc4)c(=O)[nH]3)[nH]c2c1,0.73
15,Cc1ccc(-c2nc3ccccc3s2)cc1NC(=S)NC(=O)/C=C/c1ccco1,-2.81
16,Cc1ccc(-c2nc3ccccc3o2)cc1NC(=S)NC(=O)/C=C/c1ccco1,-10.3
17,CCOC(=O)[C@H]1[C@H]2COc3ccccc3[C@@H]2N2C(=O)c3cc(F)c(F)cc3NC(=O)[C@@]12C,-2.93
18,CC(C)NS(=O)(=O)c1ccc(OCC(=O)NCC2CCCO2)c(Cl)c1 (configuration not stated),-3.59
19,COc1ccc(NC(=O)c2c(Cl)nc3ccccn23)cc1,9.69
20,CC(C)(C)c1ccc(C(=O)OCCNC(=O)c2c(Cl)nc3ccccn23)cc1,-5.57
21,CSc1ccccc1C(=O)N1CCN(c2cccc(Cl)c2)CC1,-1.96
22,O=S1(=O)CCC(n2ncc3c2/C(=C/c2ccccc2)CC3)C1 (configuration not stated),4.34
23,Cn1c(CNC(=O)c2ccco2)nnc1SCC(=O)c1ccc(F)cc1,-2.19

row,SMILES,inhibition [%]
1,O=C(Nc1ccccc1)C1=C[C@H](C2CCCCC2)C[C@H](OCc2ccc(CO)cc2)O1,8.7
2,O=C(Nc1ccccc1)C1=C[C@@H](C2CC2)C[C@@H](OCc2ccc(CO)cc2)O1,5.14
3,O=C(c1cc(-c2ccncc2)nc2ccccc12)N1CCN(Cc2ccccc2)CC1,-9.48
4,Cc1ccccc1CN1CCN(C(=O)c2cc(-c3ccncc3)nc3ccccc23)CC1,12.1
5,C[C@H]1CC[C@]2(O[C@H](CCO)C[C@H](O)[C@H]2O)O1,3.36
6,O=C(Nc1cc(F)ccc1F)C1CCCO1 (configuration not stated),-6.27
7,Cc1ccc(C(=O)Nc2ccc([N+](=O)[O-])cn2)o1,-6.44
8,C=CCc1c(C)nc(SC)nc1Nc1ccc(C)cc1,56
9,C=CCc1c(C)nc(SC)nc1Nc1ccc(C(=O)O)cc1,-7.64
10,Cc1cccc(C(=O)NCc2nnc(SCC(=O)N3CCN(c4ccccc4)CC3)n2C)c1,0.25
11,CSc1ncc(C(=O)Nc2ccccc2C)c(C)n1,58.1
12,CSc1ncc(C(=O)Nc2ccccc2Cl)c(C)n1,6.57
13,Cc1ccc(NC(=O)COC(=O)CCn2c(C)csc2=O)cc1S(=O)(=O)N1CCOCC1,-2.47
14,O=[N+]([O-])c1ccc(Nc2ccc(Cl)cc2)nc1,25.4
15,O=C(O)c1ccc(Nc2ncc([N+](=O)[O-])cc2[N+](=O)[O-])cc1,3.64
16,O=C(COC(=O)c1ccccc1Br)Nc1ccc2[nH]c(=O)[nH]c2c1,-0.67
17,Cc1ccc(C)c(-c2csc(NC(=O)C3=COCCO3)n2)c1,65
18,CS(=O)(=O)c1ccccc1-c1nnc(NC(=O)C2=COCCO2)o1,0.09
19,Cc1c(NS(=O)(=O)c2cccc(C(=O)OCC(=O)N(C)C3CCCCC3)c2)c(=O)n(-c2ccccc2)n1C,-13.2
20,CCCOc1ccc(C(=O)NCc2cccnc2)cc1,1.16
21,CCOc1ccc(C(=O)NC(=S)NCc2cccnc2)cc1,-0.27
22,NC(=S)NCc1cccnc1,-5.18
23,S=C(NCc1cccnc1)NCc1cccnc1,-1.16

row,SMILES,inhibition [%]
1,C[C@H](CO)N1C[C@H](C)[C@@H](CN(C)S(=O)(=O)c2cn(C)cn2)Oc2ccc(NC(=O)Nc3ccc4c(c3)OCO4)cc2C1=O,3.14
2,COc1cccc(C2=NN(C(=O)c3ccc(C)o3)C(O)(C(F)(F)F)C2)c1 (configuration not stated),3.82
3,Cc1coc2cc3oc(=O)c(CCC(=O)NCCCN4CCCC4=O)c(C)c3cc12,-8.05
4,CN(C(=S)Nc1ccc(F)cc1)C1(c2ccccc2Cl)CCCCC1=O (configuration not stated),-2.19
5,O=C(O)COc1ccccc1/C=N/NC(=O)C(O)c1ccccc1 (configuration not stated),-3.84
6,Brc1ccc(-c2csc(-c3c[nH]c4ccccc34)n2)cc1,20.1
7,c1ccc2c(-c3csc(-c4ccncc4)n3)c[nH]c2c1,2.11
8,CCCC(C)NC(=O)COC(=O)c1ccc(Cl)c(S(N)(=O)=O)c1 (configuration not stated),-0.98
9,N#CCOC(=O)c1c2c(nc3ccccc13)CCC2,1.84
10,CN(Cc1ccccc1)C(=S)NC(=O)c1ccc(-c2ccccc2)cc1,26.7
11,C=CCN(CC=C)C(=S)NC(=O)/C=C/c1ccccc1,-2.7
12,O=C(/C=C/c1ccc(OC2CSC2)cc1)c1ccc(Cl)cc1,11.9
13,COc1cccc(-c2nn(C)c3sc(C(=O)Nc4ccc5c(c4)OCCO5)cc23)c1,3.01
14,COCCNC(=O)c1cc2c(-c3ccccc3F)nn(C)c2s1,12.7
15,COc1ccc(C2/C(=C(/O)c3ccc(F)cc3)C(=O)C(=O)N2CCCN2CCOCC2)cc1OC (configuration not stated),-2.8
16,Cc1nc2c(=O)oc3ccccc3c2n1-c1ccccc1,-4.41
17,Cn1c(C(F)(F)F)nc2c(=O)oc3ccccc3c21,66.9
18,COc1cc(Cl)ccc1NC(=S)N(CCCN1CCOCC1)Cc1cn(C)c2ccccc12,-4.57
19,O=C(Nc1ccc(Oc2ccc3c(c2)C(=O)N(c2ccc(O)cc2)C3=O)cc1)c1cccs1,2.92
20,COCCNc1nc(-c2cc(C(=O)Nc3ccccc3)on2)cc(C(C)C)n1,14.4
21,CCCNc1nc(C)cc(-c2cc(C(=O)Nc3ccccc3)on2)n1,28.1
22,COC(=O)C1CCCCN1C(=O)CCc1nnc(CCc2c[nH]c3ccccc23)o1 (configuration not stated),0.08
23,COCCNC(=O)c1ccc(N2CCC3(CC2)OCCO3)c([N+](=O)[O-])c1,-3.57

row,SMILES,inhibition [%]
1,CCCCNC(=O)c1ccc(N2CCC3(CC2)OCCO3)c([N+](=O)[O-])c1,-3.04
2,N#C[C@@H]1[C@@H]2C(=O)N(c3ccc4c(c3)OCCO4)C(=O)[C@@H]2C2c3ccccc3C=CN21 (some centres not stated),-6.97
3,CCn1c(SCC(=O)Nc2cc(C(C)(C)C)nn2-c2ccccc2)nnc1-c1cccs1,-2.18
4,O=C(C1CCC(CNc2nc(=S)[nH]c3ccccc23)CC1)N1CCN(c2ccccn2)CC1 (configuration not stated),6.46
5,COc1cccc(N2CCN(C(=O)CCCCCNc3nc(=S)[nH]c4ccccc34)CC2)c1,13.8
6,CCOC(=O)c1ccc(-c2c(-c3ccccc3OC)sc3cc4c(cc23)OCO4)cc1F,6.83
7,O=C(Cc1c(F)cccc1Cl)Nc1ccc(S(=O)(=O)N2CCOCC2)cc1,-7.05
8,CCOC(=O)CNC(=O)CNC(=O)c1nn(-c2ccc(OC)c(OC)c2)c(=O)c2ccccc12,23.4
9,CCOC(=O)N1CCN(C(=O)CNC(=O)c2nn(-c3ccc(OC)c(Cl)c3)c(=O)c3ccccc23)CC1,7.01
10,O=C(c1ccccc1N(Cc1ccccc1)S(=O)(=O)c1ccccc1)N1CCOCC1,-3.28
11,Cn1c(=O)n(C)c2cc(NC(=O)COc3ccc(F)cc3)ccc21,-1.78
12,O=C1CCN(CCc2ccccc2)CCN1[C@H](CSc1ccccc1)c1ccccc1,21.9
13,c1ccc2c(c1)ncn2-c1ncnc2sc3c(c12)CCCC3,7.95
14,CC(O)CNc1nc2sc3c(c2c(=O)n1CCc1ccccc1)CCCCC3 (configuration not stated),-3.46
15,O=C(COc1ccccc1Cl)Nc1ccc2c(c1)C(=O)NC2=O,-3.92
16,CCOC(=O)COc1ccc2c(c1)C(=O)CC(C)(C)O2,54.7
17,CC1(C)CC(=O)c2cc(OCC(=O)NCc3cccnc3)ccc2O1,-4.88
18,COc1ccc2c(c1OC)C(=O)N1C2SC(C)(C)[C@H]1C(=O)NC(C)C (some centres not stated),-6.91
19,COc1ccc(-c2cc3nc[nH]c(=O)c3s2)cc1,65.4
20,COc1ccc(-c2cc3nc(C)n(N)c(=O)c3s2)cc1,-2.06
21,COc1ccc(CC(=O)Nc2nc(C)cs2)cc1OC,0.84
22,Cc1ccccc1N1CCN(C(=O)C2CCC(=O)N(C3CCCC3)C2)CC1 (configuration not stated),2.89
23,O=C(C1CCC(=O)N(C2CCCCCC2)C1)N1CCN(c2ccccc2Cl)CC1 (configuration not stated),1.52
